Screening results deposited in PubChem BioAssay by The Scripps Research Institute Molecular Screening Center.
CHRM1 antagonist = human M1 muscarinic receptor antagonists, primary screen, CHO-K1 cells, Fluo-8 calcium fluorescence, 1536-well | Muscarinic acetylcholine receptor M1 (Homo sapiens), P11229 | AID 588852, 2011 | inhibition, % at 3 µM | CHO-K1 hM1, ACh EC80 antagonist | hit rate 1.3% among 360,000;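 active = percent inhibition above its own plate's cutoff, namely the mean of that plate's compound wells plus 3 SD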;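 note: peak over basal fluorescence ratio during 140 s after agonist addition; 0% = ACh EC80 plus DMSO and 100% = DMSO alone without agonist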
Target sequence (P11229 whole entry, looked up): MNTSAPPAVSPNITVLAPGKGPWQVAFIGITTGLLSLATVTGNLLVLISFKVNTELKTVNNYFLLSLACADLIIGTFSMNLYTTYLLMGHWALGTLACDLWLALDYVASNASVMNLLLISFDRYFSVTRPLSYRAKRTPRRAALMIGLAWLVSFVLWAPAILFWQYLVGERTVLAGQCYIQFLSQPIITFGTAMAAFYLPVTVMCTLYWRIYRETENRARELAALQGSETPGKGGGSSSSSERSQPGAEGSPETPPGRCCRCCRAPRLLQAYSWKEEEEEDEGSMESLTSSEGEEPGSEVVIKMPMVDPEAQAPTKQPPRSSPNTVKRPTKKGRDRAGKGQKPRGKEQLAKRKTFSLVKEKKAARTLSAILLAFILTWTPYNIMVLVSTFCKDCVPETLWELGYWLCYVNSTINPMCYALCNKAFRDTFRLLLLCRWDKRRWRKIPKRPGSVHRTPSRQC
M1 ag = human M1 muscarinic receptor agonists, primary screen, Fluo-8 calcium fluorescence, CHO-K1 cells, HTS; Muscarinic acetylcholine receptor M1 (Homo sapiens), P11229; CHO-K1 hM1, agonist mode; 0% DMSO, 100% acetylcholine EC100; activation, % at 3 µM; hit rate 0.33% among 360,000; AID 588814, 2011;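 active = activation above the run's mean compound activation plus 3 SD, cut at about 16% in these data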;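 note: peak over basal fluorescence ratio within a 140 s kinetic read after compound addition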
M1 PAM parental = nonselective calcium activators in parental CHO-K1 cells, primary screen, counter-screen for M1 PAM project, cell-based, Fluo-8 calcium fluorescence, full deck, 1536-well. ATP EC20; 0% at ATP EC20, 100% at ATP max. activation, % at 3 µM. hit rate 0.02% among 360,000. AID 602247, 2012;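 active = activation above the run cutoff, the mean activation of all test compounds plus 3 SD, cut at about 40% in these data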;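 note: peak over basal fluorescence ratio in a 140 s read after ATP addition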
CHO-K1 Ca ag = counter-screen for M1 agonists: effect in parental CHO-K1 cells | Fluo-8 calcium fluorescence; scaled to maximal ATP response, vehicle zero | activation, % at 3 µM | hit rate 0.48% among 360,000; in the data active = activation above about 15%;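 note: untransfected CHO-K1 host cells lacking M1 receptor as counterscreen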
CHO-K1 Ca antag = M1 antagonist counterscreen hit in parental CHO-K1 cells | hit rate 0.6% among 360,000 | ATP-induced calcium, Fluo-8 fluorescence | inhibition, % at 3 µM;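 active = inhibition above a per-plate cutoff, the plate's mean sample inhibition plus 3 SD, cut at about 24% in these data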;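 note: 0% = DMSO plus EC80 ATP and 100% = DMSO alone without ATP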
CHRM1 PAM = human M1 muscarinic receptor positive allosteric modulators, primary screen, CHO-K1 cells, Fluo-8 calcium fluorescence, 1536-well. activation, % at 3 µM. Muscarinic acetylcholine receptor M1 (Homo sapiens), P11229. CHO-K1 hM1, ACh EC20; 0% = ACh EC20, 100% = maximal ACh. AID 588819, 2011. hit rate 0.088% among 360,000; in the data active = activation above about 19%, passing the limit was not always enough
Numbers without * were called inactive. Most compounds without a hit are left out; they make up all but 2.3% or so of the library.

SMILES	CHRM1 antagonist	M1 ag	M1 PAM parental	CHO-K1 Ca ag	CHO-K1 Ca antag	CHRM1 PAM
CC(C)OCCCNc1ccc(N2C(=O)CCCC2=O)cc1[N+](=O)[O-]	-12	-2	16	1	-13	16
CC1CCCCC1NC(=O)CSc1ccsc1[N+](=O)[O-] (stereo not drawn)	-8	-10	22	2	-5	10
Cc1[nH][nH]c(=O)c1C=NCc1cccnc1	3	-4	20	1	4	5
CCn1c(CC(C)C)n[nH]c1=S	4	-4	8	0	-5	5
CN(C)C(CNC(=O)C1CC(=O)N(c2cccc(C(F)(F)F)c2)C1)c1ccccc1 (stereo not drawn)	-20	-6	-11	0	19	17
Cc1ccc(S(=O)(=O)N2CCOCC2)cc1NC(=O)COC(=O)c1ccc(Br)o1	-13	-7	8	2	-14	7
O=C(c1ccc(OC2CCN(CCCc3ccccc3)CC2)cc1)N1CCCC1	42*	-7	-15	1	3	-19
CC12CN3CC(C)(CN(C1)C3c1ccccc1)C2O (stereo not drawn)	-3	-1	10	0	-4	6
O=C1CN(C(=O)c2cc3ccccc3oc2=O)C(c2ccccc2)c2cc(F)ccc2N1 (stereo not drawn)	-10	1	-5	1	-13	2
COc1ccc(C(CNc2ccc(S(=O)(=O)N3CCCC3)cc2[N+](=O)[O-])N2CCCC2)cc1 (stereo not drawn)	75*	-10	11	2	6	-28
CN(c1ccccc1)S(=O)(=O)c1cccc(NC(=O)c2ccc(Cl)c([N+](=O)[O-])c2)c1	37*	-2	-15	8	3	-18
O=C(Nc1ccn(CCCN2CCN(Cc3ccc(F)cc3)CC2)c(=O)n1)OCc1ccccc1	39*	-10	5	1	3	-26
C=CCn1c(SC(C)C(=O)NC2(C#N)CCCCC2)nnc1-c1ccc(OC)cc1 (stereo not drawn)	33*	-3	2	1	0	-9
COc1ccccc1C(=O)NC(CCSC)C(=O)OCC(=O)N1CCCC1=O (stereo not drawn)	-1	-1	9	0	2	6
Cc1ccc(/C=C2/C(=O)N(c3ccccc3)C(=S)N2C)o1	-10	-4	-16	0	25*	9
O=C(C[n+]1ccccc1)Nc1ccc(Oc2ccccc2)cc1	91*	-6	22	0	-14	-23
CN(C)CC/C=C1/c2ccc(F)cc2Sc2ccc(Cl)cc21	100*	-6	22	7	-11	-25
C=CC[C@@H](CC(=O)N(CCO)Cc1ccccc1)C(=O)N[C@H](COC(=O)[C@@H](CC=C)Cc1ccc(F)cc1)c1ccccc1	7	-2	-3	1	-13	-1
CCc1ccc2c(c1)C(=O)C[C@]1(CCC[C@H](C)C1)O2	-4	-4	-9	-1	2	4
COc1cccc(NC(=O)CCN2C(=O)c3ccccc3Sc3ncccc32)c1	-10	-1	15	0	-7	6
COc1ccc2[nH]c(=O)c(CN(CCO)S(=O)(=O)c3c(C)ccc4nsnc34)cc2c1	4	-1	-8	1	29*	1
Cc1ccc2nc(SCC(=O)NCCCN3CCCC3=O)[nH]c2c1	-5	-3	22	1	-14	10
O=C(O)Cc1ccc(NC(=O)c2cccc(NC(=O)c3ccco3)c2)cc1	2	0	-14	-1	28*	7
O=C(O)CCCN1C(=O)NC2NC(=O)NC21 (stereo not drawn)	5	-3	-7	0	34*	-5
O=C(O)c1ccc(N/N=C/C=C/c2ccc([N+](=O)[O-])o2)cc1	36*	27*	-1	12	14	-13
